# Inconclusive results are not listed. Active and inactive are the calls of the source.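 Rule for the calls, unless noted: active = percent response above 42, roughly 3 SD of non-fluorescent test compounds; inactive = the rest.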
# Assays:
# [1] = rapamycin-like changes in RPL19A-GFP expression – cell-based, S. cerevisiae, multiplex flow cytometry, primary screen (AID 1862; in the data active = percent of DMSO control GFP below about 86%;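 note: lower values mimic rapamycin by blocking the RPL19A rise seen in DMSO cells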); settings: S. cerevisiae RPL19A-GFP strain, flow cytometry fluorescence, 3 h; at 10 µM; stronger effect = lower value
# [2] = TOR pathway GLN3 branch reporter MEP2-GFP changes – S. cerevisiae, multiplex flow cytometry, primary screen (AID 1867;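 active = GFP response, as percent of the DMSO control, above the screen-wide mean plus 3 SD, about 139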;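 note: median GFP channel fluorescence of barcode-gated MEP2-GFP cells measured by flow cytometry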); settings: S. cerevisiae MEP2-GFP strain, 3 h, at 10 µM, stronger effect = higher value, 100% means same as DMSO wells
# [3] = TOR pathway RTG branch CIT2 reporter changes – S. cerevisiae, GFP fusion, multiplex flow cytometry, primary screen (AID 1870;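 active = percent response above a set limit, the screen-wide mean plus 3 SD, cut at about 130% in these data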;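 note: barcoded CIT2-GFP strain pooled with four other GFP strains with rapamycin as positive control; median GFP fluorescence per well over plate mean of DMSO wells so 100% = DMSO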); settings: S. cerevisiae CIT2-GFP expression, 3 h, at 10 µM, stronger effect = higher value
# [4] = TOR pathway LAP4-GFP level changes – S. cerevisiae, multiplex flow cytometry, primary screen (AID 1873;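 active = GFP signal, as percent of the solvent control, above the screen mean plus 3 SD, about 149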); settings: S. cerevisiae LAP4-GFP expression, 3 h, at 10 µM, stronger effect = higher value
# [5] = yeast AGP1-GFP level changes, GLN3 branch – cell-based, multiplex flow cytometry, S. cerevisiae, primary screen (AID 1887;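 active = GFP signal above the screen-wide mean plus 3 SD, that is over about 124.5% of the solvent control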;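 note: AGP1-GFP fusion strain of S. cerevisiae within a five-strain barcoded multiplex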); settings: 3 h, at 10 µM, stronger effect = higher value
# [6] = hit retest on RPL19A-GFP reporter strain – cell-based, S. cerevisiae, flow cytometry, cherry picks, mother/daughter gates, confirmation (AID 2270;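 active = GFP response below 50% of the DMSO control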); settings: 3 h, at 10 µM, stronger effect = lower value, 100 = same GFP as DMSO wells
# [7] = yeast TOR pathway reporter LAP4-GFP change – cell-based, cherry picks, flow cytometry, mother/daughter gates, confirmation (AID 2271;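 active = GFP response above 150% of the DMSO control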;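 note: ratio of sample to DMSO plate mean so 100% equals DMSO level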); settings: S. cerevisiae LAP4-GFP strain, 3 h, at 10 µM, stronger effect = higher value, 100 means same as DMSO control
# [8] = TOR pathway reporter MEP2-GFP, retest of hits – S. cerevisiae, flow cytometry GFP, cherry picks, confirmation (AID 2272;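 active = GFP response above 150% of the DMSO control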;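 note: ratio of well signal to plate DMSO mean so 100% equals DMSO level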); settings: S. cerevisiae MEP2-GFP strain, 3 h, at 10 µM, stronger effect = higher value
# [9] = TOR pathway CIT2 reporter hit retest – S. cerevisiae, GFP fusion, cherry picks, mother/daughter gates, confirmation (AID 2274;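 active = GFP response above 150% of the DMSO level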); settings: S. cerevisiae CIT2-GFP strain, flow cytometry, 3 h, at 10 µM, stronger effect = higher value
# [10] = reduced mouse 2C T cell binding to pMHC/ICAM-1 vesicles – MLPCN validation set, flow cytometry, LFA-1/ICAM-1 modulator project, pilot screen (AID 2523;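 active = response below a set limit, under 55% cells CD8-positive and vesicle-bound, and CD8 cells' 90th-percentile brightness under 279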;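 for vesicle binding response: mean PE anti-B7-1 fluorescence of CD8+ cells relative to row control; 100% = QL9-loaded vesicles with DMSO vehicle in the same plate row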); settings: 2C mouse CD8+ T cells, at 7 µM, stronger effect = lower value; double positive events: measured here: CD8+/vesicle+ event percentage
# [11] = biological target: Integrin beta-1 (Homo sapiens) + Integrin alpha-4 (Homo sapiens) (UniProt P13612+P05556); assay: alpha4beta1 integrin LIBS antibody binding reduction – U937 cells, HUTS-21 mAb, flow cytometry, validation set, VLA-4 allosteric modulator project, pilot screen (AID 2674;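 active = inhibition above 50%, about 3 SD of the validation set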;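 note: antibody binding induced by the VLA-4 ligand LDV present at three times its Kd; 0% = LDV ligand with antibody and no compound and 100% = antibody without LDV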); settings: HUTS-21 LIBS mAb binding, at 6.7 µM, stronger effect = higher value, binding induced by LDV ligand
# Integrin beta-1 (Homo sapiens) + Integrin alpha-4 (Homo sapiens), sequence (P05556 whole entry, looked up): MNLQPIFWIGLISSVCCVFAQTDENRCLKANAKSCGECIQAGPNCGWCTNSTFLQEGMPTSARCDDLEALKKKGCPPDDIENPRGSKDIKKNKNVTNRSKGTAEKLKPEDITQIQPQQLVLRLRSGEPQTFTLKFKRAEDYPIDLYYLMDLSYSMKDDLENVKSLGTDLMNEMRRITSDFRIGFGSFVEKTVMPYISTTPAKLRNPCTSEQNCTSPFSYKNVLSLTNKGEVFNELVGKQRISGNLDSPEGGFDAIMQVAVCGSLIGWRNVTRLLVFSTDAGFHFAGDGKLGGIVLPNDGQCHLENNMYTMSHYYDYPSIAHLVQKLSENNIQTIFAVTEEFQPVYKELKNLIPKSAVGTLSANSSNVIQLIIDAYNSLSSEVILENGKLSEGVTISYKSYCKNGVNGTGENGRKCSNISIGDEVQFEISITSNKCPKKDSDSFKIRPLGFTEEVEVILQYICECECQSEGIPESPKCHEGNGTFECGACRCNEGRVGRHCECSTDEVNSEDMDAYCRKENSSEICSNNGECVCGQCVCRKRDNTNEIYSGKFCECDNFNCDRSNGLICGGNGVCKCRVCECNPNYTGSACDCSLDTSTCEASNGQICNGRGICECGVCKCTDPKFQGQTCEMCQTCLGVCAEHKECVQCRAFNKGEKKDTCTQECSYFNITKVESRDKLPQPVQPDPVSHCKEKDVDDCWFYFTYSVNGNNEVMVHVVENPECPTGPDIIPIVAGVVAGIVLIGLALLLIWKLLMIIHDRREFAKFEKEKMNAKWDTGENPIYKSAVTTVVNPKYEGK
# Integrin beta-1 (Homo sapiens) + Integrin alpha-4 (Homo sapiens), sequence (P13612 whole entry, looked up): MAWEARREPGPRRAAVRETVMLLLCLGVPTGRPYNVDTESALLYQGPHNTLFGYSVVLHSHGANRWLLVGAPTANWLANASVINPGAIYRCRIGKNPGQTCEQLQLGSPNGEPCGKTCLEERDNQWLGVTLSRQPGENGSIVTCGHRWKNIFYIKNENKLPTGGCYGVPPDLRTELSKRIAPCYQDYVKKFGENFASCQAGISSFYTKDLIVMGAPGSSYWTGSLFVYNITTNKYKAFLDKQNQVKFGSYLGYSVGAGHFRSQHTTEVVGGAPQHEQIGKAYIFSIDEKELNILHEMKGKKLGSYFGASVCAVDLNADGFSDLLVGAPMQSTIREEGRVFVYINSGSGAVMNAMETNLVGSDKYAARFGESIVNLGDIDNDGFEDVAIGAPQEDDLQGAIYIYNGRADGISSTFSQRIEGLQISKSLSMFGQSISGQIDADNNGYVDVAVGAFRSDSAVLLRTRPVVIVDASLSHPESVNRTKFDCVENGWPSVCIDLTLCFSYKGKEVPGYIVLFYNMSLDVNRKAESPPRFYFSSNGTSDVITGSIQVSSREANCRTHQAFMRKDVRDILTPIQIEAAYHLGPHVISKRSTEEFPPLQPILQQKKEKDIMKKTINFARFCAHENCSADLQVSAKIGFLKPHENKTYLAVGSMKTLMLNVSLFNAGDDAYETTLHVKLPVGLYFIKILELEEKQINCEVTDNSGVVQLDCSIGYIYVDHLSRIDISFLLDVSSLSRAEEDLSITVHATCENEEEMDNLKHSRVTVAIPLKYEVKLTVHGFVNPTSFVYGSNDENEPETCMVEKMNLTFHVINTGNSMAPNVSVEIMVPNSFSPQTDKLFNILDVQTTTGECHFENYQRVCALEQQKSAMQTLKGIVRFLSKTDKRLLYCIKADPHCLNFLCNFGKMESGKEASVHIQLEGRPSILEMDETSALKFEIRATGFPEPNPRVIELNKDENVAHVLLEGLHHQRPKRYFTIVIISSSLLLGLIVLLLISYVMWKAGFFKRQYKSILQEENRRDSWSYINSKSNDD
# [12] = calorie-restriction mimetic ROS inhibitors, yeast – validation compound set, pilot screen (AID 2706;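 active = superoxide response below 65% of plate, a cut near 3 SD across the whole screen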;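 note: yeast exposed to compound for one week at 30 degrees C before staining; 100% = mean of all compound wells on the same plate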); settings: S. cerevisiae aging, superoxide DHE fluorescence; at 10 µM; stronger effect = lower value
# [13] = biological target: Beta-adrenergic receptor kinase 1 (Homo sapiens) (UniProt P25098); assay: GRK2 binders displacing RNA aptamer, biochemical, validation, human GRK2, bead flow cytometry (AID 488806;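 active = aptamer binding inhibition above 30%, about 3 SD of noise from non-fluorescent compounds; inactive = inhibition at or below 30%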); settings: bead-bound GRK2, FAM-aptamer displacement, at 10 µM, stronger effect = higher value
# Beta-adrenergic receptor kinase 1 (Homo sapiens), sequence (P25098 whole entry, looked up): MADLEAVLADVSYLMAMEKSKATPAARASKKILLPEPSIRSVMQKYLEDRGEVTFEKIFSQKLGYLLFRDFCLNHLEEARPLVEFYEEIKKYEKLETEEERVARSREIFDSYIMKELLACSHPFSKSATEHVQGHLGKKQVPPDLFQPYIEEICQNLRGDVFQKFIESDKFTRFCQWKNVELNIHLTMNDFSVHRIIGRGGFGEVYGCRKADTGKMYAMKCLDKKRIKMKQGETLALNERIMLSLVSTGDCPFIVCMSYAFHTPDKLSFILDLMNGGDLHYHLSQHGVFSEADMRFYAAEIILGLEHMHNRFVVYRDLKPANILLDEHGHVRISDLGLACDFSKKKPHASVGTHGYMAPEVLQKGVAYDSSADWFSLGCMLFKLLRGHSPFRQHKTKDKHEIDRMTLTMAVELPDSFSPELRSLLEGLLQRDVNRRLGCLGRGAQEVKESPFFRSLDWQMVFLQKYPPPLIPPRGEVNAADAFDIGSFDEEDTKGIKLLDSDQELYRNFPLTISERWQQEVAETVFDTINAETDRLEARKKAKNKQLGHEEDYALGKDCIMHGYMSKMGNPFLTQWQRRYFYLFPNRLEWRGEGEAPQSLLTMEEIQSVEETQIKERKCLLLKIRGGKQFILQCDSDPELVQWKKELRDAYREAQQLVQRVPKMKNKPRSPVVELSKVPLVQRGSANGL
# [14] = biological target: Beta-2 adrenergic receptor (Homo sapiens) (UniProt P07550); assay: agonist-induced loss of surface beta2AR – cell-based, FAP fluorogen, flow cytometry, validation set, pilot screen (AID 504459); settings: Am2.2-beta2AR cells, at 10 µM, stronger effect = higher value;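 note: agonist-driven loss of surface beta2AR via internalization measured by FAP dye flow cytometry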
# Beta-2 adrenergic receptor (Homo sapiens), sequence (P07550 whole entry, looked up): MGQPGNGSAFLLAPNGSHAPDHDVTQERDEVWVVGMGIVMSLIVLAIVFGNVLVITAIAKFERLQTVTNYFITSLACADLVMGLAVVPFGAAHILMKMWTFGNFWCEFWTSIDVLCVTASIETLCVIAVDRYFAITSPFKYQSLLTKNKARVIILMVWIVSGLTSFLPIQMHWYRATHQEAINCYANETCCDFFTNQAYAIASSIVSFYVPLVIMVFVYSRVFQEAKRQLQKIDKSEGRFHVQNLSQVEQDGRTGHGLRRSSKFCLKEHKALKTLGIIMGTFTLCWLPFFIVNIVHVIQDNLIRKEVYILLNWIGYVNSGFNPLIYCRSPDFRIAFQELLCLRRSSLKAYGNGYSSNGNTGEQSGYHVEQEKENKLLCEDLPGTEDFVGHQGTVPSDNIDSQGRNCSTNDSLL
# [15] = biological target: AP-2 complex subunit beta (Homo sapiens) (UniProt P63010); assay: beta-arrestin/AP2 interaction blockers – biochemical, validation set, GST-AP2 beads, flow cytometry, pilot screen (AID 504541;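 active = inhibition above 54%, about 3 SD of non-fluorescent compounds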;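 note: AP2 carries R879A mutation and is captured from E. coli lysate; bead-bound FITC arrestin peptide fluorescence measuring arrestin peptide binding to AP2; 0% = DMSO wells and 100% = excess unlabeled arrestin peptide control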); settings: FITC arrestin peptide, at 10 µM, stronger effect = higher value, AP2 beta2 appendage fragment, R879A mutant
# AP-2 complex subunit beta (Homo sapiens), sequence (P63010 whole entry, looked up, the tested form may be a part, one chain of several): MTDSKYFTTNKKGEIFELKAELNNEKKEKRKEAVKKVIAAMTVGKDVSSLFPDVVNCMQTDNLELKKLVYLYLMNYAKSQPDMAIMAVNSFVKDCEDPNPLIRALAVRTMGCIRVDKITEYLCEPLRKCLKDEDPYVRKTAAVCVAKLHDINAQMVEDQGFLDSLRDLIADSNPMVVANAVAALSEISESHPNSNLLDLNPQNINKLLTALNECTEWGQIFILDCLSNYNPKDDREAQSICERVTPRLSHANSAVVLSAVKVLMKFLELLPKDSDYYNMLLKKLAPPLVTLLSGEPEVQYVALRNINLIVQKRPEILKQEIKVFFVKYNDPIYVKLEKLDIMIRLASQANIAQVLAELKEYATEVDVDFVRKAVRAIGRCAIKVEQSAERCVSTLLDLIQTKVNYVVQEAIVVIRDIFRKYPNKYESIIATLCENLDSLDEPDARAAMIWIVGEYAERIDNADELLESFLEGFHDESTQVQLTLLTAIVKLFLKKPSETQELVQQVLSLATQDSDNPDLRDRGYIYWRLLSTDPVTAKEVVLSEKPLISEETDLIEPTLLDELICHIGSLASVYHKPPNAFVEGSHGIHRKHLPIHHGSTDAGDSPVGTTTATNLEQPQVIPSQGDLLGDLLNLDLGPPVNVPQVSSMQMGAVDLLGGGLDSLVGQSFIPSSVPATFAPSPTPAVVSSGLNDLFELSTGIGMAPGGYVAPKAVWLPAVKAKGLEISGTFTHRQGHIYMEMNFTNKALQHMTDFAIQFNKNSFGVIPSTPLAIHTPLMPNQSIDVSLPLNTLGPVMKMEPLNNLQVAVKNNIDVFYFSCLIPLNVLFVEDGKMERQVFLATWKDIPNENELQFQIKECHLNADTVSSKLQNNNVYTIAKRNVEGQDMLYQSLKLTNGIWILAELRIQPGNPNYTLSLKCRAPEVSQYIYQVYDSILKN
# [16] = cytosolic pH regulators acting via V-ATPase – S. cerevisiae, pHLuorin, HTS validation (AID 504600; in the data active = response above about 15%;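 note: plate controls were DMSO for no effect and reference compound for full effect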); settings: V-ATPase proton transport, at 10 µM, stronger effect = higher value
# [17] = test system: anti-desmoglein-3 scFv antibody binding to human DSG3; assay: blockers of pathogenic pemphigus antibody–desmoglein-3 binding – biochemical, validation compound set, bead-based, flow cytometry, pilot screen (AID 588368;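 active = binding below the plate cutoff, the plate median minus 3 SD, with a reading above zero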;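 note: signal is the median channel fluorescence of bead-bound GFP antibody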); settings: Protein G beads, DSG3-Fc, scFv-GFP binding, at 10 µM, stronger effect = lower value
# [18] = Nile Red efflux blockade in pump-expressing yeast – validation compound set, multiplex, phenotypic, pilot screen (AID 588506;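 active = efflux inhibition above 0.42, the validation set average plus 4 SD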;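 note: Nile Red retained in cells so higher fluorescence means more efflux inhibition; 0 = negative control wells and 1 = enniatin B 25 µM full block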); settings: S. cerevisiae pump-expressing triplex, Nile Red efflux flow cytometry; at 10 µM; stronger effect = higher value; the pumps come from Candida albicans
# [19] = biological target: ATP-binding cassette sub-family B member 6 (Homo sapiens) (UniProt Q9NP58); assay: blockers of ABCB6-driven porphyrin uptake – K562-ABCB6 cells, flow cytometry, validation set, pilot screen (AID 588550;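 active = inhibition above the screen-wide mean plus 3 SD, about 51%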;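 note: 0% = DMSO wells and 100% = benzethonium chloride 70 µM positive control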); settings: K562-ABCB6 porphyrin accumulation, 1 h, at 10 µM, stronger effect = higher value
# ATP-binding cassette sub-family B member 6 (Homo sapiens), sequence (Q9NP58 whole entry, looked up): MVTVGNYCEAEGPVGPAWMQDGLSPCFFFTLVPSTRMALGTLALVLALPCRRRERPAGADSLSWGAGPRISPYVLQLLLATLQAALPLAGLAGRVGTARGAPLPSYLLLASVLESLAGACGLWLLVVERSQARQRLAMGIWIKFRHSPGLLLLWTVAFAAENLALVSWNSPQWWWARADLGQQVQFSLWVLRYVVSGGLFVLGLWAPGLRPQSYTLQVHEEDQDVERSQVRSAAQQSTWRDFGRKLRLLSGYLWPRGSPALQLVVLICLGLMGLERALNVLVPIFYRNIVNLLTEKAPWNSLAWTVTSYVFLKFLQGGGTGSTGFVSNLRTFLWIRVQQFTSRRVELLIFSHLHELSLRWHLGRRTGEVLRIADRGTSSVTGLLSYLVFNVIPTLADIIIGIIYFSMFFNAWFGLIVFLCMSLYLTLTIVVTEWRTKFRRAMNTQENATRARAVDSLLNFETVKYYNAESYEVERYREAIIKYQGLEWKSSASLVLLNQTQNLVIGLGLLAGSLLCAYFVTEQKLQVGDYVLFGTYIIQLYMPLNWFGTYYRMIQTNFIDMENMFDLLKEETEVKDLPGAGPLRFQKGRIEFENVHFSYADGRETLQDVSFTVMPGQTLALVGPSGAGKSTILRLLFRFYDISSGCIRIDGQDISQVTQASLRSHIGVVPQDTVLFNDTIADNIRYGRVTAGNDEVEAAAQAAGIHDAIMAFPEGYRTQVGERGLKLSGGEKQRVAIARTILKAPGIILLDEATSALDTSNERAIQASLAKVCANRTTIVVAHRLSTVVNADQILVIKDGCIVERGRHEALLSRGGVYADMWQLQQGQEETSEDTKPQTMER
# [20] = AML differentiation inducers, ER-HoxA9 marrow cells – cell-based, GFP/MAC1 double positive, flow cytometry, validation set, primary screen (AID 588685;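 active = differentiation response of at least 50%, scaled between solvent and reference control, from cells with both markers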;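 note: compound exposure lasts four days before antibody staining and flow analysis; 0% = DMSO wells and 100% = 5 µM fulvestrant positive control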); settings: stronger effect = higher value, normalized: vehicle 0, fulvestrant 100
# [21] = measured here: daughter cell gate
# [22] = measured here: mother cell gate
# [23] = measured here: daughter cell gate response
# [24] = measured here: mother cell gate response
structure (smiles),measurement,setting,value
CN/C(=C/[N+](=O)[O-])NCCSCc1ccc(CN(C)C)o1,percent of DMSO control GFP,[1],91.7% (inactive)
same,GFP response vs DMSO,[2],150% (active)
same,percent response of DMSO control,[3],108% (inactive)
same,GFP response vs DMSO,[4],83.6% (inactive)
same,"GFP response, % of DMSO",[5],87.7% (inactive)
same,GFP response vs DMSO,[6],100% (inactive)
same,GFP response vs DMSO,[6]; [21],101%
same,GFP response vs DMSO,[6]; [22],99.2%
same,GFP response relative to DMSO,[7],97.9% (inactive)
same,GFP response relative to DMSO,[7]; [23],97.6%
same,GFP response relative to DMSO,[7]; [24],96.1%
same,GFP response vs DMSO,[8],107% (inactive)
same,"GFP response, % of DMSO",[9],101% (inactive)
same,"GFP response, % of DMSO",[9]; [21],105%
same,"GFP response, % of DMSO",[9]; [22],99.7%
same,double positive events,[10],64.5%
same,vesicle binding response,[10],123% (inactive)
same,inhibition,[11],-0.33% (inactive)
same,superoxide response (% of plate),[12],89.5% (inactive)
same,aptamer binding inhibition,[13],-20% (inactive)
same,response,[14],2.38% (inactive)
same,inhibition,[15],-0.41% (inactive)
same,response,[16],-2.01% (inactive)
same,binding (% of control),[17],104% (inactive)
same,efflux inhibition (fraction of control),[18],-0.42 (inactive)
same,inhibition,[19],14% (inactive)
same,differentiation response,[20],-3.28% (inactive)
O=c1cnn([C@@H]2O[C@H](CO)[C@@H](O)[C@H]2O)c(=O)[nH]1,percent of DMSO control GFP,[1],84.9% (active)
same,GFP response vs DMSO,[2],88.8% (inactive)
same,percent response of DMSO control,[3],80.8% (inactive)
same,GFP response vs DMSO,[4],129% (inactive)
same,"GFP response, % of DMSO",[5],98% (inactive)
same,GFP response vs DMSO,[6],80.6% (inactive)
same,GFP response vs DMSO,[6]; [21],81%
same,GFP response vs DMSO,[6]; [22],81.6%
same,GFP response relative to DMSO,[7],109% (inactive)
same,GFP response relative to DMSO,[7]; [23],104%
same,GFP response relative to DMSO,[7]; [24],109%
same,GFP response vs DMSO,[8],93.3% (inactive)
same,"GFP response, % of DMSO",[9],77.7% (inactive)
same,"GFP response, % of DMSO",[9]; [21],77.9%
same,"GFP response, % of DMSO",[9]; [22],74.6%
same,double positive events,[10],62.2%
same,vesicle binding response,[10],127% (inactive)
same,inhibition,[11],13.4% (inactive)
same,superoxide response (% of plate),[12],124% (inactive)
same,aptamer binding inhibition,[13],1% (inactive)
same,response,[14],-10.1% (inactive)
same,inhibition,[15],-3.47% (inactive)
same,response,[16],-1.24% (inactive)
same,binding (% of control),[17],107% (inactive)
same,efflux inhibition (fraction of control),[18],-0.04 (inactive)
same,inhibition,[19],0% (inactive)
same,differentiation response,[20],1.91% (inactive)
CN1CCN2c3ccccc3Cc3ccccc3C2C1 (stereo unspecified),percent of DMSO control GFP,[1],90.2% (inactive)
same,GFP response vs DMSO,[2],146% (active)
same,percent response of DMSO control,[3],118% (inactive)
same,GFP response vs DMSO,[4],94.6% (inactive)
same,"GFP response, % of DMSO",[5],107% (inactive)
same,GFP response vs DMSO,[6],99.3% (inactive)
same,GFP response vs DMSO,[6]; [21],98.4%
same,GFP response vs DMSO,[6]; [22],100%
same,GFP response relative to DMSO,[7],95% (inactive)
same,GFP response relative to DMSO,[7]; [23],97.2%
same,GFP response relative to DMSO,[7]; [24],97.2%
same,GFP response vs DMSO,[8],100% (inactive)
same,"GFP response, % of DMSO",[9],99.1% (inactive)
same,"GFP response, % of DMSO",[9]; [21],94.8%
same,"GFP response, % of DMSO",[9]; [22],101%
same,double positive events,[10],61.8%
same,vesicle binding response,[10],183% (inactive)
same,inhibition,[11],8.4% (inactive)
same,superoxide response (% of plate),[12],99.6% (inactive)
same,aptamer binding inhibition,[13],2% (inactive)
same,response,[14],4.6% (inactive)
same,inhibition,[15],36.1% (inactive)
same,response,[16],-3.99% (inactive)
same,binding (% of control),[17],95.6% (inactive)
same,efflux inhibition (fraction of control),[18],-0.13 (inactive)
same,inhibition,[19],3% (inactive)
same,differentiation response,[20],-0.82% (inactive)

# — PubChem BioAssay
